Our source for the AC50 and outcome values is PubChem BioAssay (EPA / NIEHS).

Common to all, as to conditions: mRNA level, 48 h; actives raise or lower the signal
Read-out in test [1]: Glutathione S-transferase M3 (GSTM3), GSTM3 (gene 2947)
Nature of the test: LTEA_HepaRG_GSTM3: Life Technologies and Expression Analysis (LTEA) Assay for Glutathione S-transferase M3 (GSTM3) using HepaRG (AID 2283501). Put shortly: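 qRT-PCR read-out of GSTM3 transcript, normalized to three housekeeping genes, from human HepaRG cells after 48 h chemical exposure. Eight-point half-log series, top 100 uM, 0.5% DMSO vehicle; gain or loss fitted relative to DMSO baseline.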

Read-out in test [2]: Heat shock 70 kDa protein 1 (HSPA1A), gene 3303
The test can be described thus: LTEA_HepaRG_HSPA1A: Life Technologies and Expression Analysis (LTEA) Assay for Heat shock 70 kDa protein 1 (HSPA1A) using HepaRG (AID 2283502). Put shortly:
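HSPA1A expression measured by qRT-PCR with ACTB/GAPDH/POLR2A normalization; curves fitted in both directions relative to DMSO vehicle. Exposure: 48 h in HepaRG cells, duplicate 8-point half-log series from 100 uM, 0.5% DMSO, serum-free induction medium.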

Read-out in test [3]: Hypoxia-inducible factor 1-alpha (Homo sapiens) (UniProt Q16665)
The test can be described thus: LTEA_HepaRG_HIF1A: Life Technologies and Expression Analysis (LTEA) Assay for Hypoxia-inducible factor 1 (HIF1A) Trancription factor using HepaRG (AID 2283503). In outline:
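HIF1A transcript level read by qRT-PCR (ACTB, GAPDH, POLR2A normalization) after 48 h chemical exposure of HepaRG cultures. Eight half-log concentrations, top 100 uM, 0.5% DMSO vehicle, duplicates; bidirectional curve fit against DMSO baseline.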

Read-out in test [4]: 3-Hydroxy-3-Methylglutaryl-CoA Synthase 2 (HMGCS2), HMGCS2 (gene 3158)
The test can be described thus: LTEA_HepaRG_HMGCS2: Life Technologies and Expression Analysis (LTEA) Assay for 3-Hydroxy-3-Methylglutaryl-CoA Synthase 2 (HMGCS2) using HepaRG (AID 2283504). In outline:
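qRT-PCR read-out of HMGCS2 transcript, normalised to three housekeeping genes, in HepaRG cells after 48 h chemical exposure. Eight-point curves from 100 uM, half-log dilutions, 0.5% DMSO vehicle; gain or loss fitted relative to DMSO baseline.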

Read-out in another test: HGF (gene 3082)
The test can be described thus: LTEA_HepaRG_HGF: Life Technologies and Expression Analysis (LTEA) Assay for Hepatocyte Growth Facto (HGF) using HepaRG (AID 2283505). In outline: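 HepaRG, 48 h dosing, 8-pt half-log series from 100 uM in 0.5% DMSO, duplicates. Readout: TaqMan qRT-PCR of HGF mRNA, housekeeping-normalized; bidirectional curve fit vs DMSO baseline.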

Read-out in test [5]: Insulin Like Growth Factor 1 (IGF1), IGF1 (gene 3479)
Nature of the test: LTEA_HepaRG_IGF1: Life Technologies and Expression Analysis (LTEA) Assay for Insulin Like Growth Factor 1 (IGF1) using HepaRG (AID 2283506). Put shortly:
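Expression measured by TaqMan qRT-PCR on a Fluidigm array, with three housekeeping genes for normalisation, after 48 h treatment of HepaRG cells. Top concentration 100 uM with half-log steps, 0.5% DMSO vehicle, bidirectional fit.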

Read-out in test [6]: Intercellular Adhesion Molecule 1 (ICAM1), ICAM1 (gene 3383)
Nature of the test: LTEA_HepaRG_ICAM1: Life Technologies and Expression Analysis (LTEA) Assay for Intercellular Adhesion Molecule 1 (ICAM1) using HepaRG (AID 2283507). Put shortly:
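HepaRG, 48 h exposure, 8-pt half-log series from 100 uM, 0.5% DMSO vehicle, duplicates. Readout: TaqMan qRT-PCR mRNA, housekeeping-normalized (ACTB/GAPDH/POLR2A). Bidirectional curve fit vs DMSO baseline.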

Read-out in test [7]: Insulin-like growth factor-binding protein 1 (IGFBP1), IGFBP1 (gene 3484)
The test can be described thus: LTEA_HepaRG_IGFBP1: Life Technologies and Expression Analysis (LTEA) Assay for Insulin-like growth factor-binding protein 1 (IGFBP1) using HepaRG (AID 2283508). Put shortly: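 qRT-PCR mRNA read-out (TaqMan, Fluidigm array), normalised to three housekeeping genes; HepaRG cells, 48 h exposure, 8-pt half-log series from 100 uM, 0.5% DMSO vehicle; bidirectional curve fit vs DMSO baseline.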

Read-out in test [8]: Interleukin 6 (IL6), IL6 (gene 3569)
The test can be described thus: LTEA_HepaRG_IL6: Life Technologies and Expression Analysis (LTEA) Assay for Interleukin 6 (IL6) using HepaRG (AID 2283509). In outline:
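Changes in IL6 mRNA, up or down relative to 0.5% DMSO controls, were derived from concentration-response curves in human HepaRG cells treated for 48 h at up to 100 uM, with ACTB, GAPDH and POLR2A as normalizers.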

Read-out in test [9]: Interleukin 6 Receptor (IL6R), IL6R (gene 3570)
The test can be described thus: LTEA_HepaRG_IL6R: Life Technologies and Expression Analysis (LTEA) Assay for Interleukin 6 Receptor (IL6R) using HepaRG (AID 2283510). In outline: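 IL6R transcript level by qRT-PCR after 48 h chemical exposure (8-point, half-log, max 100 uM, 0.5% DMSO vehicle) of HepaRG cells in serum-free induction medium. Normalized to three housekeeping genes; curves fitted in both directions relative to DMSO.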

Read-out in test [10]: Potassium channel subfamily K member 1 (KCNK1), KCNK1 (gene 3775)
The test can be described thus: LTEA_HepaRG_KCNK1: Life Technologies and Expression Analysis (LTEA) Assay for Potassium channel subfamily K member 1 (KCNK1) using HepaRG (AID 2283511). Put shortly:
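Human HepaRG cultures receive test chemicals for 48 h in 0.5% DMSO, top concentration 100 uM with half-log dilutions. Induction or suppression of KCNK1 mRNA relative to DMSO is derived by bidirectional fitting of qRT-PCR data.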

Read-out in test [11]: Keratin 19 (KRT19), KRT19 (gene 3880)
The test can be described thus: LTEA_HepaRG_KRT19: Life Technologies and Expression Analysis (LTEA) Assay for Keratin 19 (KRT19) using HepaRG (AID 2283512). Put shortly:
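HepaRG, 48 h chemical exposure, 8-pt half-log CRC from 100 uM, 0.5% DMSO vehicle, duplicates. Readout: TaqMan qRT-PCR of KRT19 mRNA, housekeeping-normalized (ACTB/GAPDH/POLR2A). Bidirectional fit vs DMSO baseline.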

Read-out in test [12]: JUN Transcription Factor, JUN (gene 3725)
Nature of the test: LTEA_HepaRG_JUN: Life Technologies and Expression Analysis (LTEA) Assay for JUN Transcription Factor using HepaRG (AID 2283513). Put shortly: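 mRNA measured by TaqMan qRT-PCR after 48 h chemical exposure of HepaRG cultures; normalization to three housekeeping genes. Duplicate eight-point half-log curves from 100 uM in 0.5% DMSO; gain or loss fitted against DMSO baseline.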

Read-out in test [13]: MicroRNA 122 (MIR122), gene 406906
The test can be described thus: LTEA_HepaRG_MIR122: Life Technologies and Expression Analysis (LTEA) Assay for MicroRNA 122 (MIR122) using HepaRG (AID 2283516). Further: the transcript read is the microRNA miR-122. Put shortly: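 Expression measured by microfluidic qRT-PCR with three housekeeping genes for normalisation, after 48 h treatment of HepaRG cultures. Eight concentrations (top 100 uM, half-log steps, 0.5% DMSO vehicle) in duplicate; gain or loss fitted relative to vehicle.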

Read-out in test [14]: matrix metalloproteinase-10 (MMP10), MMP10 (gene 4319)
Nature of the test: LTEA_HepaRG_MMP10: Life Technologies and Expression Analysis (LTEA) Assay for matrix metalloproteinase-10 (MMP10) using HepaRG (AID 2283517). In outline: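 In differentiated HepaRG cultures kept in 0.5% DMSO, test chemicals act for 48 h over an eight-point range with a top dose of 100 uM. Expression is then quantified by TaqMan RT-PCR against ACTB, GAPDH and POLR2A.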

Read-out in the next test: MYC, MYC (gene 4609)
The test can be described thus: LTEA_HepaRG_MYC: Life Technologies and Expression Analysis (LTEA) Assay for MYC using HepaRG (AID 2283518). Put shortly: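 qRT-PCR read-out of MYC transcript (Fluidigm TaqMan, housekeeping-normalized) after 48 h chemical exposure of HepaRG cells; eight concentrations, top 100 uM, half-log steps. Bidirectional curve fitting against 0.5% DMSO vehicle baseline.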

Read-out in test [15]: matrix metalloproteinase-3 (MMP3), MMP3 (gene 4314)
Nature of the test: LTEA_HepaRG_MMP3: Life Technologies and Expression Analysis (LTEA) Assay for matrix metalloproteinase-3 (MMP3) using HepaRG (AID 2283519). In outline:
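Human liver HepaRG cultures received chemicals (top concentration 100 uM, 0.5% DMSO) for 48 h in duplicate. MMP3 mRNA induction or loss was then assessed via TaqMan qRT-PCR with housekeeping-gene normalisation.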

Read-out in test [16]: Paternally Expressed 10 (PEG10), PEG10 (gene 23089)
Nature of the test: LTEA_HepaRG_PEG10: Life Technologies and Expression Analysis (LTEA) Assay for Paternally Expressed 10 (PEG10) using HepaRG (AID 2283520).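 On AC50: differentiated HepaRG human liver cells in serum-free induction medium with 0.5% DMSO; PEG10 transcript by qRT-PCR normalised to ACTB GAPDH and POLR2A.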 Put shortly:
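PEG10 transcript measured by Fluidigm qRT-PCR, normalized to three housekeeping genes, in HepaRG cells treated 48 h (highest 100 uM, half-log steps, 0.5% DMSO vehicle). Cells plated 48 h before switching to serum-free induction medium.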

Active and inactive are the calls of the source. How the source made its calls: active means hit-call score of the fitted dose curve at least 0.9, where 1 is the maximum; inactive means score below 0.9.

Hypoxia-inducible factor 1-alpha (Homo sapiens), sequence (Q16665 whole entry, looked up): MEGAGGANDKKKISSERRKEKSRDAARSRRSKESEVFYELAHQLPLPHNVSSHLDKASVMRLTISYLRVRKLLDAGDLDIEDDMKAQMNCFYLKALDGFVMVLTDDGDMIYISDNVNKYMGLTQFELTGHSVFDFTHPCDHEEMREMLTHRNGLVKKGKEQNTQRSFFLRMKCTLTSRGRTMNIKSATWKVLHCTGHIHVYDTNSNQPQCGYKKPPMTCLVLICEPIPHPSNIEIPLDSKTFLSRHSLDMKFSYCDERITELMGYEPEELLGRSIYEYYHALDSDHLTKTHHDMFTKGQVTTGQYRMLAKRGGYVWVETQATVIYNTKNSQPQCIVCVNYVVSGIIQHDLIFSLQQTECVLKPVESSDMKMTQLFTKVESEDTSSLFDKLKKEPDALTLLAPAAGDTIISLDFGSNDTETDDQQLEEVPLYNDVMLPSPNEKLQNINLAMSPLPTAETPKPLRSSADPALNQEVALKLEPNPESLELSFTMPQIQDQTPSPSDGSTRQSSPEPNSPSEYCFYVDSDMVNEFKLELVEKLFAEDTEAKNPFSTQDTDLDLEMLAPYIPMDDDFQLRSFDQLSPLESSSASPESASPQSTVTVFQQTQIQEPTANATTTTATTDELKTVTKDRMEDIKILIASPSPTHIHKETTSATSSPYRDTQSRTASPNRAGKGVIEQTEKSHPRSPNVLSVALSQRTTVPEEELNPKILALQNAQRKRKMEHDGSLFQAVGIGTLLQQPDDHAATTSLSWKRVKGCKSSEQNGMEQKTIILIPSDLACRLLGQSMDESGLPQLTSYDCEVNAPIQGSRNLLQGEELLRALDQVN

Regarding `c1nc[nH]n1`, the AC50 is 12.6 µM (active) in test [1]; 0.112 µM (active) in [6]; 0.116 µM (active) in test [10]; 15.8 µM (active) in test [14]; 0.104 µM (active) with MYC, MYC (gene 4609); 0.0899 µM (active) in test [15]. Moreover, the outcome (in [2]; in [3]; in test [4]; with HGF (gene 3082); in test [5]; in test [7]) was inactive. Further, the compound was called inactive in test [8], in test [9], in [11], in test [12], in test [13] and in test [16].
In the case of `CCNc1nc(Cl)nc(NC(C)(C)C)n1`, the compound was called inactive (in [1]; in test [2]; in [3]; in test [4]; with HGF (gene 3082); in test [6]). The call in test [7], in [8], in test [9], in test [10], in test [12] and in test [13] was inactive. For the same compound, the outcome was “inactive” in test [14]; “inactive” with MYC, MYC (gene 4609); “inactive” in [15]. In addition, the AC50 in test [5] is 13.1 µM (active); in [11] it was 10.7 µM (active); in test [16] it was 17.4 µM (active).
For the compound `c1cc2c3c(cccc3c1)CC2`, the compound was classed as inactive (in test [1]; in [2]; in test [3]; in test [4]; with HGF (gene 3082); in [5]). Besides, the compound was classed as inactive in test [6], in test [7], in test [8], in [9], in [10] and in [11]. Moreover, the outcome in test [12] was “inactive”; in [13], “inactive”; in test [14] it was “inactive”; in the test with MYC, MYC (gene 4609), “inactive”; in test [15], “inactive”; in [16], “inactive”.
Consider `Cc1cccc(N)c1`, for which the outcome (in test [1]; in test [2]; in test [3]; in [4]; in the test with HGF (gene 3082); in test [5]) was inactive. For the same compound, the compound was called inactive in test [6], in [7], in test [8], in [9], in test [10] and in [11]. Also, the outcome in test [12] was “inactive”; in test [13] it was “inactive”; in test [14] it was “inactive”; with MYC, MYC (gene 4609), “inactive”; in test [15] it was “inactive”; in test [16], “inactive”.
Regarding `O=[N+]([O-])c1ccc(Cl)c(Cl)c1`, the compound was classed as inactive (in test [1]; in test [2]; in test [3]; in test [4]; with HGF (gene 3082); in test [5]). For the same compound, the compound was called inactive in test [6], in test [7], in test [8], in test [9], in [10] and in test [11]. For the same compound, the outcome in [12] is “inactive”; in test [13] it was “inactive”; in test [14], “inactive”; with MYC, MYC (gene 4609), “inactive”; in [15], “inactive”; in [16], “inactive”.

A word on the AC50: it is the midpoint of the concentration-response curve, whichever way the signal moves.
